# ± gives the standard deviation.
# Columns and labels:
# Experiment in all cases: peptide microarray binding signal (635 nm), min-max normalized on array (fraction of array maximum); higher = stronger binding
# [1] = target: T1, HaloTag-ATRX ADD domain (163-292)
# T1 chain: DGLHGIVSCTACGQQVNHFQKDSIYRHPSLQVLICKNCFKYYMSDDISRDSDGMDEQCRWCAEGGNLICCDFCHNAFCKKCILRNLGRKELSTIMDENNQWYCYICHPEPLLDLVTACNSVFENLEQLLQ
# How it was run: (§1)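 Within each library, mean intensities of triplicate spots were min-max scaled to give the binding signal. The spots were histone 13-mer peptide–cellulose conjugates on nitrocellulose with a Cy3 tracer, blocked overnight at 4°C. They were then probed for 1 h at 4°C using biotin-labelled HaloTag reader fusions (10 nM to 1 μM) with streptavidin-Alexa Fluor 647 or rabbit histone antibodies (1:10,000 to 1:2,000) with anti-rabbit Alexa 647, and scanned at 635 nm for signal and 532 nm for misprints on an Axon GenePix 4000B.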
# [2] = target: HaloTag-ING2 PHD (mouse Ing2 200-280)
# How it was run: as §1
# [3] = target: anti-H3K4me3 antibody ab8580
# How it was run: as §1
# [4] = target: anti-H3K9me3 antibody ab8898
# How it was run: as §1
# [5] = peptide region: H4 8-19, peptide modifications: H4R17me2s, binder concentration: 1:2,000 dilution
# [6] = peptide region: H4 8-19, peptide modifications: H4R17me2s, binder concentration: 1:10,000 dilution
# [7] = peptide region: H4 16-28, binder concentration: 1:2,000 dilution
# [8] = peptide region: H4 16-28, peptide modifications: H4K20ac, binder concentration: 1:2,000 dilution
# [9] = peptide region: H4 16-28, peptide modifications: H4K20me1, binder concentration: 1:2,000 dilution
# [10] = peptide region: H4 16-28, peptide modifications: H4K20me2, binder concentration: 1:2,000 dilution
# [11] = peptide region: H4 16-28, peptide modifications: H4K20me3, binder concentration: 1:2,000 dilution
# [12] = peptide region: H4 16-28, peptide modifications: H4R19cit H4K20ac, binder concentration: 1:2,000 dilution
# [13] = peptide region: H4 16-28, peptide modifications: H4R19cit H4K20ac, binder concentration: 1:10,000 dilution
# [14] = peptide region: H4 16-28, peptide modifications: H4R19cit H4K20me1, binder concentration: 1:2,000 dilution
# [15] = peptide region: H4 16-28, peptide modifications: H4R19cit H4K20me1, binder concentration: 1:10,000 dilution
# [16] = peptide region: H4 16-28, peptide modifications: H4R19cit H4K20me2, binder concentration: 1:2,000 dilution
# [17] = peptide region: H4 16-28, peptide modifications: H4R19cit H4K20me2, binder concentration: 1:10,000 dilution
# [18] = peptide region: H4 16-28, peptide modifications: H4R19cit H4K20me3, binder concentration: 1:2,000 dilution
# [19] = peptide region: H4 16-28, peptide modifications: H4R19cit H4K20me3, binder concentration: 1:10,000 dilution
# [20] = peptide region: H4 16-28, peptide modifications: H4R19cit, binder concentration: 1:2,000 dilution
# [21] = peptide region: H4 16-28, peptide modifications: H4R19me1, binder concentration: 1:2,000 dilution
# [22] = peptide region: H4 16-28, peptide modifications: H4R19me1 H4K20ac, binder concentration: 1:2,000 dilution
# [23] = peptide region: H4 16-28, peptide modifications: H4R19me1 H4K20ac, binder concentration: 1:10,000 dilution
binder,measurement,setting,value
KGLGKGGAKRHRK [H4 8-19 K G L G K G G A K Rme2s H R K],peptide microarray binding signal,"[1]; peptide region: H4 8-19, peptide modifications: H4R17me2s, binder concentration: 50 nM",0.00464 ± 0.00023
same,peptide microarray binding signal,"[1]; peptide region: H4 8-19, peptide modifications: H4R17me2s, binder concentration: 500 nM",0.02 ± 0.00069
same,peptide microarray binding signal,"[2]; peptide region: H4 8-19, peptide modifications: H4R17me2s, binder concentration: 10 nM",0.00173 ± 7.2e-05
same,peptide microarray binding signal,"[2]; peptide region: H4 8-19, peptide modifications: H4R17me2s, binder concentration: 100 nM",0.00184 ± 0.00024
same,peptide microarray binding signal,[3]; [5],0.000132 ± 1.5e-06
same,peptide microarray binding signal,[3]; [6],0.000685 ± 7.2e-06
same,peptide microarray binding signal,[4]; [5],0.000861 ± 4.5e-05
same,peptide microarray binding signal,[4]; [6],0.000807 ± 1.5e-05
KRHRKVLRDNIQG [H4 16-28 K R H R K V L R D N I Q G],peptide microarray binding signal,"[1]; peptide region: H4 16-28, binder concentration: 500 nM",0.000238 ± 2.5e-06
same,peptide microarray binding signal,"[2]; peptide region: H4 16-28, binder concentration: 100 nM",0.000354 ± 4.1e-06
same,peptide microarray binding signal,[3]; [7],0.000132 ± 1.5e-06
same,peptide microarray binding signal,[4]; [7],6.04e-05 ± 2.7e-06
KRHRKVLRDNIQG [H4 16-28 K R H R Kac V L R D N I Q G],peptide microarray binding signal,"[1]; peptide region: H4 16-28, peptide modifications: H4K20ac, binder concentration: 500 nM",0.000524 ± 1.1e-05
same,peptide microarray binding signal,"[2]; peptide region: H4 16-28, peptide modifications: H4K20ac, binder concentration: 100 nM",0.000354 ± 4.1e-06
same,peptide microarray binding signal,[3]; [8],0.000529 ± 9.8e-05
same,peptide microarray binding signal,[4]; [8],3.02e-05 ± 3.4e-07
KRHRKVLRDNIQG [H4 16-28 K R H R Kme V L R D N I Q G],peptide microarray binding signal,"[1]; peptide region: H4 16-28, peptide modifications: H4K20me1, binder concentration: 500 nM",0.000143
same,peptide microarray binding signal,"[2]; peptide region: H4 16-28, peptide modifications: H4K20me1, binder concentration: 100 nM",0.000283
same,peptide microarray binding signal,[3]; [9],7.55e-05 ± 8.5e-07
same,peptide microarray binding signal,[4]; [9],4.53e-05
KRHRKVLRDNIQG [H4 16-28 K R H R Kme2 V L R D N I Q G],peptide microarray binding signal,"[1]; peptide region: H4 16-28, peptide modifications: H4K20me2, binder concentration: 500 nM",0
same,peptide microarray binding signal,"[2]; peptide region: H4 16-28, peptide modifications: H4K20me2, binder concentration: 100 nM",0.000142 ± 1.7e-06
same,peptide microarray binding signal,[3]; [10],5.66e-05 ± 1.1e-06
same,peptide microarray binding signal,[4]; [10],1.51e-05 ± 1.7e-07
KRHRKVLRDNIQG [H4 16-28 K R H R Kme3 V L R D N I Q G],peptide microarray binding signal,"[1]; peptide region: H4 16-28, peptide modifications: H4K20me3, binder concentration: 500 nM",0.000667 ± 3.7e-05
same,peptide microarray binding signal,"[2]; peptide region: H4 16-28, peptide modifications: H4K20me3, binder concentration: 100 nM",7.09e-05 ± 1.5e-06
same,peptide microarray binding signal,[3]; [11],0.000982 ± 0.00023
same,peptide microarray binding signal,[4]; [11],1.51e-05 ± 1.7e-07
KRHRKVLRDNIQG [H4 16-28 K R H Rcit Kac V L R D N I Q G],peptide microarray binding signal,"[1]; peptide region: H4 16-28, peptide modifications: H4R19cit H4K20ac, binder concentration: 50 nM",0.00511 ± 4.9e-05
same,peptide microarray binding signal,"[1]; peptide region: H4 16-28, peptide modifications: H4R19cit H4K20ac, binder concentration: 500 nM",0.00829 ± 0.00052
same,peptide microarray binding signal,"[2]; peptide region: H4 16-28, peptide modifications: H4R19cit H4K20ac, binder concentration: 10 nM",0.00633 ± 0.0001
same,peptide microarray binding signal,"[2]; peptide region: H4 16-28, peptide modifications: H4R19cit H4K20ac, binder concentration: 100 nM",0.0106 ± 0.00059
same,peptide microarray binding signal,[3]; [12],0.000736 ± 6.2e-05
same,peptide microarray binding signal,[3]; [13],0.00137 ± 1.3e-05
same,peptide microarray binding signal,[4]; [12],0.0004832 ± 4.6e-06
same,peptide microarray binding signal,[4]; [13],0.00196 ± 3.7e-05
KRHRKVLRDNIQG [H4 16-28 K R H Rcit Kme V L R D N I Q G],peptide microarray binding signal,"[1]; peptide region: H4 16-28, peptide modifications: H4R19cit H4K20me1, binder concentration: 50 nM",0.00693 ± 7.8e-05
same,peptide microarray binding signal,"[1]; peptide region: H4 16-28, peptide modifications: H4R19cit H4K20me1, binder concentration: 500 nM",0.00933 ± 0.00036
same,peptide microarray binding signal,"[2]; peptide region: H4 16-28, peptide modifications: H4R19cit H4K20me1, binder concentration: 10 nM",0.0107 ± 0.00018
same,peptide microarray binding signal,"[2]; peptide region: H4 16-28, peptide modifications: H4R19cit H4K20me1, binder concentration: 100 nM",0.0139 ± 0.00037
same,peptide microarray binding signal,[3]; [14],0.00145 ± 4.8e-05
same,peptide microarray binding signal,[3]; [15],0.002853 ± 2.4e-05
same,peptide microarray binding signal,[4]; [14],0.000785 ± 4.4e-05
same,peptide microarray binding signal,[4]; [15],0.002479 ± 2.2e-05
KRHRKVLRDNIQG [H4 16-28 K R H Rcit Kme2 V L R D N I Q G],peptide microarray binding signal,"[1]; peptide region: H4 16-28, peptide modifications: H4R19cit H4K20me2, binder concentration: 50 nM",0.00351 ± 7.6e-05
same,peptide microarray binding signal,"[1]; peptide region: H4 16-28, peptide modifications: H4R19cit H4K20me2, binder concentration: 500 nM",0.007572 ± 7.1e-05
same,peptide microarray binding signal,"[2]; peptide region: H4 16-28, peptide modifications: H4R19cit H4K20me2, binder concentration: 10 nM",0.00812 ± 0.00016
same,peptide microarray binding signal,"[2]; peptide region: H4 16-28, peptide modifications: H4R19cit H4K20me2, binder concentration: 100 nM",0.0181 ± 0.00075
same,peptide microarray binding signal,[3]; [16],0.0008306 ± 7.4e-06
same,peptide microarray binding signal,[3]; [17],0.0016
same,peptide microarray binding signal,[4]; [16],0.000483 ± 9.2e-06
same,peptide microarray binding signal,[4]; [17],0.001211 ± 1.2e-05
KRHRKVLRDNIQG [H4 16-28 K R H Rcit Kme3 V L R D N I Q G],peptide microarray binding signal,"[1]; peptide region: H4 16-28, peptide modifications: H4R19cit H4K20me3, binder concentration: 50 nM",0.0068 ± 9.7e-05
same,peptide microarray binding signal,"[1]; peptide region: H4 16-28, peptide modifications: H4R19cit H4K20me3, binder concentration: 500 nM",0.00848 ± 0.0011
same,peptide microarray binding signal,"[2]; peptide region: H4 16-28, peptide modifications: H4R19cit H4K20me3, binder concentration: 10 nM",0.0124 ± 0.00084
same,peptide microarray binding signal,"[2]; peptide region: H4 16-28, peptide modifications: H4R19cit H4K20me3, binder concentration: 100 nM",0.018 ± 0.0027
same,peptide microarray binding signal,[3]; [18],0.00832 ± 0.0026
same,peptide microarray binding signal,[3]; [19],0.00514 ± 0.0003
same,peptide microarray binding signal,[4]; [18],0.0039 ± 0.0016
same,peptide microarray binding signal,[4]; [19],0.00369 ± 0.00012
KRHRKVLRDNIQG [H4 16-28 K R H Rcit K V L R D N I Q G],peptide microarray binding signal,"[1]; peptide region: H4 16-28, peptide modifications: H4R19cit, binder concentration: 500 nM",0.000476 ± 2.1e-05
same,peptide microarray binding signal,"[2]; peptide region: H4 16-28, peptide modifications: H4R19cit, binder concentration: 100 nM",0.000283 ± 5.7e-06
same,peptide microarray binding signal,[3]; [20],9.44e-05 ± 2.1e-06
same,peptide microarray binding signal,[4]; [20],3.02e-05 ± 3.4e-07
KRHRKVLRDNIQG [H4 16-28 K R H Rme K V L R D N I Q G],peptide microarray binding signal,"[1]; peptide region: H4 16-28, peptide modifications: H4R19me1, binder concentration: 500 nM",9.52e-05 ± 1e-06
same,peptide microarray binding signal,"[2]; peptide region: H4 16-28, peptide modifications: H4R19me1, binder concentration: 100 nM",0.000425 ± 4.9e-06
same,peptide microarray binding signal,[3]; [21],0.000113 ± 2.2e-06
same,peptide microarray binding signal,[4]; [21],1.51e-05 ± 1.7e-07
KRHRKVLRDNIQG [H4 16-28 K R H Rme Kac V L R D N I Q G],peptide microarray binding signal,"[1]; peptide region: H4 16-28, peptide modifications: H4R19me1 H4K20ac, binder concentration: 50 nM",0.00448 ± 0.00018
same,peptide microarray binding signal,"[1]; peptide region: H4 16-28, peptide modifications: H4R19me1 H4K20ac, binder concentration: 500 nM",0.00967 ± 0.0016
same,peptide microarray binding signal,"[2]; peptide region: H4 16-28, peptide modifications: H4R19me1 H4K20ac, binder concentration: 10 nM",0.00627 ± 0.00047
same,peptide microarray binding signal,"[2]; peptide region: H4 16-28, peptide modifications: H4R19me1 H4K20ac, binder concentration: 100 nM",0.00609 ± 0.00066
same,peptide microarray binding signal,[3]; [22],0.00468 ± 0.0037
same,peptide microarray binding signal,[3]; [23],0.00137 ± 1.3e-05
same,peptide microarray binding signal,[4]; [22],0.000287 ± 2.9e-06
same,peptide microarray binding signal,[4]; [23],0.001557 ± 1.5e-05
